Experimental data taken from PubChem BioAssay (Tox21).
Records with an inconclusive call do not appear. Where a call stands in place of a potency, no number is given. The source made the active and inactive calls. Unless noted, calls follow the shape of the dose curve; as a rule, active = well fitted curve in the direction sought with a large enough effect in the repeat runs; inconclusive = weak or mixed curves; inactive = no such curve, though single readings can be large; an effect the other way counts as inactive or inconclusive.

How the values were obtained:
[1] = qHTS assay to identify small molecule antagonists of the estrogen related receptor (ERR) signaling pathway - cell viability counter screen (AID 1224818); conditions: ERR reporter cell line viability counter screen; series mostly up to 46.1 µM;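 also: viability measured after 17.5 h of compound exposure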
Summary of the method: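 Cytotoxicity counter screen: fluorescence from CellTiter-Fluor, added after 17.5 h compound exposure at 37 C and read 30 min later. ERR cell line seeded at 2,000 cells/well, preincubated 6 h before dosing.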

[2] = qHTS assay to identify small molecule agonists of the estrogen related receptor (ERR) signaling pathway (AID 1224820); conditions: ERR reporter cell line, luciferase agonist mode; series mostly up to 46.1 µM
Summary of the method: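 Following a 6 h settling period, 2,000 ERR cells per well receive DMSO-dissolved compounds by pin tool and incubate 18 h at 37 C; agonist activity is scored from One-Glo luminescence read 30 min post-addition.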

[3] = tested on: estrogen-related receptor alpha (ERRalpha) with PGC-1alpha coactivator, human; test: qHTS assay to identify small molecule antagonists of the estrogen related receptor signaling pathway with the pleiotropic PPARgamma coactivator (PGC) (AID 1224821; calls by dose curve; also: nearly all actives have a fitted effect of over 50% in size; also: potency is read from the fitted curve at half-maximal effect); conditions: ERR/PGC reporter cell line, luciferase, antagonist mode; series mostly up to 46.1 µM
Summary of the method: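 Screening used NTP's PGC/ERR cells, dosed via pin tool with compound in DMSO alongside positive and negative controls. After 18 h at 37 C, One-Glo reagent sat 30 min at room temperature before luminescence detection.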

[4] = qHTS assay to identify small molecule antagonists of the estrogen related receptor signaling pathway with the pleiotropic PPARgamma coactivator (PGC) cell viability counter screen (AID 1224822; also: potency is read from the fitted curve at half-maximal effect); conditions: ERR/PGC reporter cell line viability counter screen; series mostly up to 46.1 µM
Summary of the method: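 Viability counter-screen read by fluorescence intensity after 30 min with CellTiter-Fluor at 37 C; PGC/ERR reporter cells were exposed to compounds for 17.5 h at 37 C following a 6 h preincubation.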

[5] = qHTS assay to identify small molecule agonists of the estrogen related receptor signaling pathway with the pleiotropic PPARgamma coactivator (PGC) (AID 1224823); conditions: ERR/PGC reporter cell line, luciferase agonist mode; series mostly up to 46.1 µM
Summary of the method: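 In this quantitative high-throughput screen, an 18 h, 37 C treatment of PGC/ERR cells with compounds in DMSO preceded a One-Glo luminescence read taken after 30 min at room temperature.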

[6] = qHTS assay to identify small molecule antagonists of the estrogen related receptor (ERR) signaling pathway (AID 1224819; also: nearly all actives have a fitted effect of over 50% in size; also: potency is read from the fitted curve at half-maximal effect); conditions: ERR reporter cell line, luciferase inhibition; series mostly up to 46.1 µM
Summary of the method: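 LOPAC library screened for antagonism as reduced One-Glo luminescence in ERR reporter cells (2,000/well). Compounds were added after 6 h pre-incubation and left 18 h at 37C; reading followed a 30 min room-temperature reagent step.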

| Compound | Potency [1] | Potency [2] | Potency [3] | Potency [4] | Potency [5] | Potency [6] |
| --- | --- | --- | --- | --- | --- | --- |
| c1ccc2c(c1)CC(N1CCN(c3cccc4c3OCCO4)CC1)C2 | inactive | inactive | inactive | inactive | inactive | – |
| OCc1ccc(-c2nn(Cc3ccccc3)c3ccccc23)o1 | inactive | inactive | inactive | inactive | inactive | – |
| S=C(S)N1CCCC1 | inactive | inactive | 3.22 µM (active) | 0.287 µM (active) | inactive | – |
| COc1cccc(OC)c1OCCNCC1CSc2ccccc2O1 (centres undefined) | inactive | inactive | inactive | inactive | inactive | – |
| CC(/C=C/c1cccc(Oc2ccc(F)cc2)c1)N(O)C(N)=O (centres undefined) | inactive | inactive | inactive | inactive | inactive | – |
| Cc1nn(-c2ccccc2)c(C)c1/C=N/N1CCN(Cc2ccccc2)CC1 | inactive | inactive | inactive | inactive | inactive | – |
| O=c1ccc2ccc(O)c(O)c2o1 | inactive | inactive | inactive | inactive | inactive | – |
| COc1ccccc1N1CCN(CCN2C(=O)CC3(CCCC3)CC2=O)CC1 | inactive | inactive | inactive | inactive | inactive | – |
| Cn1c(=O)c2[nH]c(C3CCCC3)nc2n(C)c1=O | inactive | inactive | inactive | inactive | inactive | – |
| COc1cc2c(cc1O)CC[C@@H]1[C@@H]2CC[C@]2(C)[C@@H](O)CC[C@@H]12 | inactive | inactive | inactive | inactive | inactive | – |
| Oc1ccc(-c2nc(-c3ccc(F)cc3)c(-c3ccncc3)[nH]2)cc1 | inactive | – | – | – | inactive | 11.4 µM (active) |
| Cn1ncc(S(=O)(=O)Cc2ccccc2)c(Br)c1=O | inactive | – | – | – | inactive | inactive |
| COC(=O)[C@H](NC(=O)c1cc(-c2ccccc2)nc2ccccc12)c1ccccc1 | inactive | inactive | inactive | inactive | inactive | – |
| CC(=O)O[C@H]1Cc2ccccc2N(C(N)=O)c2ccccc21 | inactive | – | inactive | – | inactive | inactive |
| COc1cc(C(O)C(=O)O)ccc1O (centres undefined) | inactive | – | inactive | – | inactive | inactive |
| CC#CCOC(=O)c1c(C)nc2sc3c(c2c1N)CCC(O)C3 (centres undefined) | inactive | inactive | inactive | inactive | inactive | – |
| COc1cccc(OC)c1OCCNCC1COc2ccccc2O1 (centres undefined) | inactive | inactive | inactive | inactive | inactive | – |

| Compound | Potency [1] | Potency [2] | Potency [3] | Potency [4] | Potency [5] | Potency [6] |
| --- | --- | --- | --- | --- | --- | --- |
| N[C@H](C(=O)O)[C@H](Cc1ccccc1)C(=O)O | inactive | – | – | inactive | inactive | inactive |
| O=c1ccc2c(OCCCCc3ccccc3)c3ccoc3cc2o1 | inactive | inactive | inactive | inactive | inactive | – |
| CC(C)(C)c1ccc(/C=C/C(=O)Nc2ccc3c(c2)OCCO3)cc1 | inactive | inactive | inactive | inactive | inactive | – |
| CN1CCC2(CCN3CCc4c(oc5ccccc45)C3C2)N(C)C1=O (centres undefined) | inactive | inactive | inactive | inactive | inactive | – |
| Nc1nc(OCC2CCCCC2)c2[nH]cnc2n1 | inactive | inactive | inactive | inactive | inactive | – |
| CC(C)COC(=O)OCN1C(=O)CN(CCN2CC(=O)N(COC(=O)OCC(C)C)C(=O)C2)CC1=O | inactive | – | – | inactive | inactive | inactive |
| CN(C)CCCC1(c2ccc(F)cc2)OCc2cc(C#N)ccc21 (centres undefined) | inactive | – | inactive | – | inactive | inactive |
| Clc1ccc(N2CCN(Cc3c[nH]c4ncccc34)CC2)cc1 | inactive | inactive | inactive | inactive | inactive | – |
| N[C@@H](CCCC(=O)O)C(=O)O | inactive | – | inactive | – | inactive | inactive |
| NC(=Nc1ccccc1)NC(=O)c1nc(Cl)c(N)nc1N | inactive | – | inactive | inactive | inactive | inactive |
| COc1ccc(-c2cc(=O)c3c(O)c(OC)c(OC)cc3o2)cc1O | inactive | inactive | inactive | inactive | inactive | – |
| N=S(=O)(O)Cc1noc2ccccc12 | inactive | – | inactive | – | inactive | inactive |
| OC1(c2ccc(Cl)cc2)CCN(Cc2c[nH]c3ccccc23)CC1 | inactive | inactive | inactive | – | – | – |
| N#C/C(=C\c1ccc(O)c(O)c1)C(=O)NCCCNC(=O)/C(C#N)=C/c1ccc(O)c(O)c1 | inactive | – | inactive | – | inactive | inactive |
| CNC(=O)c1cc2c(cn1)[nH]c1ccccc12 | inactive | – | – | inactive | inactive | inactive |
| Fc1ccc(CN(C2=NCCN2)c2c(Cl)cccc2Cl)cc1 | inactive | – | – | inactive | inactive | inactive |
| CC(=O)[C@H]1CCC2C3CC=C4C[C@@H](OS(=O)(=O)O)CC[C@]4(C)C3CC[C@@]21C (some centres undefined) | inactive | – | inactive | inactive | inactive | inactive |
